# Compound activity: PubChem BioAssay, several laboratories
# Sampled rows, rich in hits. Any-hit rate of the full collection: about 4%.
# MazEF act: MazEF (E. coli) toxin RNase activation; P0AE70; FAM/BHQ RNA-DNA oligo cleavage fluorescence, 5 h; activation, % at 20 µM; 0.32% of 350,000 active; AID 504720; in the data active = activation above about 50%
# Target sequence (P0AE70 whole entry, looked up): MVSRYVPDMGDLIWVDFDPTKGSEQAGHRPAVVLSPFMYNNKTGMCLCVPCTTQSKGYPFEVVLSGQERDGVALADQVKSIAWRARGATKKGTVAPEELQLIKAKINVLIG
# VHR inh abs: DUSP3 (human) phosphatase inhibition | recombinant VHR phosphatase, pNPP absorbance | inhibition, % at 13.3 µM | 0.52% of 290,000 active | AID 1654; in the data active = inhibition above about 50%
# Target sequence (P51452 whole entry, looked up): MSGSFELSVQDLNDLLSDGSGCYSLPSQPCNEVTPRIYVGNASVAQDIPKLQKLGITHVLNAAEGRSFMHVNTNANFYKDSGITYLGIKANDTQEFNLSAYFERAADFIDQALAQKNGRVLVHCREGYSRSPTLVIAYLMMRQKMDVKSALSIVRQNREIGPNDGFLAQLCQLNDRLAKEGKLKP
# BoNT-F LC inh: blocks Botulinum neurotoxin F light chain protease; Multiplex microsphere protease cleavage assay, flow cytometry; AID 588497; inhibition, % at 10 µM; 0.22% of 360,000 active; in the data active = inhibition above about 35%, passing the limit was not always enough; inconclusive = no clear call, values can overlap the other calls; note: plate controls were buffer without enzyme for full effect and enzyme alone for no effect
# BoNT-A LC inh2: blocks Botulinum neurotoxin A light chain protease. inhibition, % at 10 µM. multiplex microsphere protease substrate cleavage, flow cytometry. AID 588499. 0.17% of 360,000 active; note: plate controls were buffer without enzyme for full effect and enzyme alone for no effect
# Bead autofluor: flagged as autofluorescent in microsphere protease counterscreen; 3.1% of 360,000 active; fluorescence intensity (no concentration beside the values); compound autofluorescence counterscreen, microsphere flow cytometry; active compounds read high; AID 624483; in the data active = fluorescence intensity above about 16000; inconclusive = no clear call, values can overlap the other calls
# Anthrax LF inh2: inhibitors of Bacillus anthracis lethal factor protease | 0.12% of 360,000 active | P15917 | multiplex microsphere protease cleavage assay, LF | AID 588501 | inhibition, % at 10 µM; note: plate controls were buffer without enzyme for full effect and enzyme alone for no effect
# The depositor's hits bear a star; ? = inconclusive; nt = no result shown. Cut-off read from the data, not from the text of the source, unless noted: active = inhibition above about 30%; inconclusive = no clear call, values can overlap the other calls; inactive = below that.
SMILES,MazEF act,VHR inh abs,BoNT-F LC inh,BoNT-A LC inh2,Bead autofluor,Anthrax LF inh2
C=CCOc1ccc(CNn2cn[nH]c2=S)cc1OCC,-15,34,-9,0,12198,-3
Cc1ccc(CNC(=O)CN2C(=O)NC(C)(c3ccccc3Cl)C2=O)cc1 (stereo not given),-2,53*,-10,-6,3385,0
CC(C)(C)n1nc(-c2ccc(F)cc2)c2c(N)ncnc21,5,-11,6,0,3263,0
Cn1c(CCNC(=O)c2ccccc2F)nnc1SCC(=O)Nc1ccccc1F,-3,22,-1,0,4149,2
CCCOc1ccc2c(=O)c(N3C(=O)c4ccccc4C3=O)c(C)oc2c1,-1,33,-1,0,20166*,-4
CCOc1ccc(NC(=O)C2CCC(N3C(=O)C4CC=CCC4C3=O)CC2)cc1 (stereo not given),3,-4,0,-1,3389,-3
Cc1ccccc1OCC(=O)N(Cc1ccco1)c1c(N)n(Cc2ccccc2)c(=O)[nH]c1=O,2,nt,-4,2,5518,2
O=c1cc(-c2ccccc2)[nH]c2[nH]n(-c3ccccc3)c(=O)c12,9,14,-3,-2,17478*,0
N#Cc1c(N)nc2c(c1-c1ccc(F)cc1)CCC2,4,16,nt,nt,nt,nt
COc1cccc(C(c2nnnn2C2CCCC2)N2CCC3(CC2)C(=O)NCN3c2ccccc2)c1OC (stereo not given),nt,nt,-7,0,5667,3
COc1ccc(C(=O)/C=C/c2cn(CN3CCN(C)CC3)c3ccccc23)cc1,-3,16,-1,-1,23529*,-1
O=S(=O)(c1cccc(S(=O)(=O)N2CCCC2)c1)N1CCCCC1,3,8,6,2,5469,1
O=C(CN1CCCC1)Nc1ccccc1Cl,2,8,-1,?,22970*,1
Nc1c(C(=O)c2ccccc2)sc2nsc(SCCN3CCOCC3)c12,127*,30,nt,nt,nt,nt
O=[N+]([O-])c1ccc(CSC2=NCCS2)cc1,4,18,?,-3,4384,-5
O=C(c1cccc(N2CCCC2=O)c1)N1CCN(c2ccccc2)CC1,2,22,5,0,2782,-2
CC[C@@]1(C(=O)OC)N[C@H](CN(C)C(=O)C2CCCCC2)[C@@H]2C(=O)N(C)C(=O)[C@@H]21,4,nt,-10,-1,4137,-3
CN(C)C(=C(C#N)C#N)N1CCN(c2ccc(Cl)c(Cl)c2)CC1,-1,2,-1,1,20347*,-5
CC(NC(=O)CN(C)S(=O)(=O)c1cccc2nsnc12)c1ccccc1 (stereo not given),97*,20,0,4,4961,1
N#Cc1c(F)cccc1N1CCN(Cc2ccc3c(c2)OCO3)CC1,6,22,-7,1,3779,-3
Cc1ccc(-c2nnn(CC(=O)N(CC(=O)NCc3ccccc3)c3cccc(C)c3C)n2)o1,10,2,-4,0,11098,-5
O=C(Cc1cccs1)Nc1ccc(S(=O)(=O)Nc2ncccn2)cc1,6,19,-8,0,3087,-2
O=C1NC(=S)SC1=Cc1ccc(F)cc1,-8,nt,-3,0,3594,-6
COC(=O)c1ccc2c(c1)NC(=O)C(N1CCCC1)S2 (stereo not given),-7,10,3,2,19419*,3
COc1ccccc1CCNC(=O)C1CC(=O)N(c2ccccc2F)C1 (stereo not given),-1,nt,5,-1,4267,-4
SMILES,MazEF act,VHR inh abs,BoNT-F LC inh,BoNT-A LC inh2,Bead autofluor,Anthrax LF inh2
COc1ccc(-c2cc(=O)oc3c(C)c(OC(=O)c4cccs4)ccc23)cc1,109*,-2,-6,-1,2544,-1
O=C(NNC1CC(=O)N(c2ccccc2)C1=O)c1ccco1 (stereo not given),3,19,-1,0,4389,2
Cc1ccc(C(=O)Oc2cc(N)n(S(=O)(=O)c3ccc(F)cc3)n2)cc1,68*,0,1,1,6008,-1
CC(C)C(=O)Nc1cccc(NC(=S)NC(=O)c2ccc([N+](=O)[O-])cc2)c1,6,17,-4,?,22965*,-1
CN1CCN(S(=O)(=O)c2ccc(NC(=O)c3csc4ccccc34)cc2)CC1,1,4,-1,?,16528*,-4
c1ccc(CN2CCc3[nH]c4ccccc4c3C2)cc1,12,nt,-28,0,4543,-9
Cc1cc(NC(=O)CSc2nc3ccsc3c(=O)n2CCCCC(=O)O)no1,1,41,0,-1,16845*,-2
Cc1cc(N2CCN(Cc3ccccc3)CC2)n2nc(C)c(-c3ccccc3)c2n1,-5,10,-10,-5,22404*,-4
C=CCN(CC=C)Cc1cc(=O)oc2cc(C)c(C)cc12,nt,nt,0,0,4206,3
COc1ccc(OCC(O)COc2ccc(C(=O)O)cc2)cc1 (stereo not given),11,51*,-7,-1,8704,-11
